PubChem BioAssay (Tox21)
“And” between values parts separate entries of the source, which are not always exact repeats. Equal values may be shown once. Results filed as inconclusive are left out. The source made the active and inactive calls. Unless noted, calls come from the whole dose curve; as a rule, active = well fitted curve in the direction sought with a large enough effect in the repeat runs; inconclusive = weak or mixed curves; inactive = no such curve, though single readings can be large; an effect the other way counts as inactive or inconclusive.

Key:
[1] = target: Progesterone receptor (Homo sapiens) (UniProt P06401); experiment: qHTS assay to identify small molecule agonists of the progesterone receptor (PR) signaling pathway (AID 1346784; calls by dose curve; note: nearly all actives have a fitted effect of over 30% in size)
Progesterone receptor (Homo sapiens), sequence (P06401 whole entry, looked up): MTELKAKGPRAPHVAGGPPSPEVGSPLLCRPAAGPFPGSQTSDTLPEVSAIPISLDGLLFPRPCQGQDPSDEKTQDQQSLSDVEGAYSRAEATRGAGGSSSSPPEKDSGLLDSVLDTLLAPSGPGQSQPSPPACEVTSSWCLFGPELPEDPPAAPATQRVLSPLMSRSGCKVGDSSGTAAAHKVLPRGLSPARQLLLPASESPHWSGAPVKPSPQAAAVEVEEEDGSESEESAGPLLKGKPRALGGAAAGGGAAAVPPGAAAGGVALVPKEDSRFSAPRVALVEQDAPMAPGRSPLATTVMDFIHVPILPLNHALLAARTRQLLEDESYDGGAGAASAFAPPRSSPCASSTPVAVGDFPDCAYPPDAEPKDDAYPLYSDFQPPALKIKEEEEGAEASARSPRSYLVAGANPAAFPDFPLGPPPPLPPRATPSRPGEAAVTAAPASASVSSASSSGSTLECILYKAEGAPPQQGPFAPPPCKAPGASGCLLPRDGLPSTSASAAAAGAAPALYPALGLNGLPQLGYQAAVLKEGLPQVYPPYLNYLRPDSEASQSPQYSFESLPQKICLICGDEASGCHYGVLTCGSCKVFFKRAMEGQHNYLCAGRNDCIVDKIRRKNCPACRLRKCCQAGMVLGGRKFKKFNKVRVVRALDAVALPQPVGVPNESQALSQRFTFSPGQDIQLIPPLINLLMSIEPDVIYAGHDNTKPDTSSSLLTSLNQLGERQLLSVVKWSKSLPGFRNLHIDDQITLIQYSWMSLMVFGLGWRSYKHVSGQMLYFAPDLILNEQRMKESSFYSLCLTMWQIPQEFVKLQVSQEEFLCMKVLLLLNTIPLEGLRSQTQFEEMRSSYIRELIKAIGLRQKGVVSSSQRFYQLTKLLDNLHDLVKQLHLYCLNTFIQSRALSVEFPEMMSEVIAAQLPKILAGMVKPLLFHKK
Method in brief: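 PR-UAS-bla HEK 293T cells (beta-lactamase reporter under UAS) in 2% charcoal-stripped FBS, dosed with 23 nL compound after 6 hr, incubated 16hr at 37C. LiveBLAzer B/G FRET substrate added, fluorescence read after 2 hours.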

[2] = target: Progesterone receptor (Homo sapiens) (UniProt P06401); experiment: qHTS assay to identify small molecule antagonists of the progesterone receptor (PR) signaling pathway (AID 1346795; active = well fitted inhibition curve with a large enough effect in the signal ratio in the repeat runs, not every such curve was filed as active; the % refers to the signal ratio; note: potency is the fitted concentration of half-maximal effect)
Method in brief: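 PR-UAS-bla HEK293T cells with beta-lactamase reporter under UAS control, in 2% charcoal-stripped FBS, treated with compounds plus 1 nM promegestone (R5020, final) for 16 hr at 37C. Read-out: FRET beta-lactamase substrate fluorescence after 2 hr at room temperature.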

[3] = qHTS assay to identify small molecule antagonists of the progesterone receptor (PR) signaling pathway - cell viability counter screen (AID 1346798); note: series mostly up to about 92 µM; nearly all actives have a fitted effect of over 50% in size
Method in brief: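 PR-UAS-bla HEK293T cells, 3,000/well in 2% charcoal-stripped FBS medium, dosed with compounds plus R5020 agonist and incubated 16 h at 37C. Viability then measured in the same wells by CellTiter-Glo luminescence after 30 min at RT.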

[4] = qHTS assay to identify small molecule agonists of the progesterone receptor (PR) signaling pathway - cell viability counter screen (AID 1346799; calls by dose curve; note: nearly all actives have a fitted effect of over 45% in size)
Method in brief: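 Counter screen in the PR-UAS-bla HEK293T wells (2% charcoal-stripped FBS, 16 h compound exposure at 37 C) after the bla read. CellTiter-Glo added, 30 min at room temperature, luminescence read as cell viability.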

[5] = qHTS assay to identify small molecule antagonists of the TGF-beta/Smad signaling pathway - cell viability counter screen (AID 1346824); note: nearly all actives have a fitted effect of over 50% in size
Method in brief: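 SBE-bla HEK 293T cells, incubated overnight, then compound plus 0.25 ng/mL TGF-beta1 (stock added) for 5 hr at 37 C. Viability was read in the same wells by CellTiter-Glo luminescence after 30 min at room temperature.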

[6] = qHTS assay to identify small molecule agonists of the TGF-beta/Smad signaling pathway - cell viability counter screen (AID 1346829); note: top concentration of the series differs between compounds; nearly all actives have a fitted effect of over 45% in size
Method in brief: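 In parallel with the Smad reporter read, viability of HEK 293T cells stably carrying SBE-bla is quantified by ATP luminescence following 5 hr compound treatment.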

[7] = qHTS assay to identify small molecule agonists of the TGF-beta/Smad signaling pathway (AID 1346859; active = well fitted activation curve with a large enough effect in the signal ratio in the repeat runs, not every such curve was filed as active; the % refers to the signal ratio; note: series mostly up to about 77 µM)
Method in brief: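 SBE-bla HEK293T cells plated overnight, then compound exposure for 5 h at 37 C. Beta-lactamase reporter read with LiveBLAzer B/G FRET substrate after 2 h at room temperature, fluorescence at 405 nm excitation, 460/530 nm emission.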

[8] = target: Thyrotropin-releasing hormone receptor (Homo sapiens) (UniProt P34981); experiment: qHTS assay to identify small molecule antagonists of the thyrotropin-releasing hormone receptor (TRHR) signaling pathway (AID 1346877; active = well fitted inhibition curve with a large enough effect in the repeat runs, not every such curve was filed as active; note: series mostly up to about 51 µM)
Thyrotropin-releasing hormone receptor (Homo sapiens), sequence (P34981 whole entry, looked up): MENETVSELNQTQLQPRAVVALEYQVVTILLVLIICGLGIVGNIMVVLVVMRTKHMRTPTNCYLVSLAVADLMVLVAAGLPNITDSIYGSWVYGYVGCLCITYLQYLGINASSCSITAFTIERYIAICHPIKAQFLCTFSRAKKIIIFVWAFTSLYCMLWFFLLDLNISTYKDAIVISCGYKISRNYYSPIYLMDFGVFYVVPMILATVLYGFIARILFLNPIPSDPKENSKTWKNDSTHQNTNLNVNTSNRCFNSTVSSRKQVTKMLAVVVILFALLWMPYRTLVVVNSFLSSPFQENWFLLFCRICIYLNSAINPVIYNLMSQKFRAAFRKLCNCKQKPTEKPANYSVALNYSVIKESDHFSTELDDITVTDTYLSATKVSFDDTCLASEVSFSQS
Method in brief: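 TRHR-expressing HEK293 cells were seeded, cultured 18 h at 37 °C, then loaded with calcium dye for 2 h. Compounds were pre-incubated 5 min at room temperature before 1 nM TRH (final) was added, and kinetic fluorescence was recorded for 3 min.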

[9] = target: Thyrotropin-releasing hormone receptor (Homo sapiens) (UniProt P34981); experiment: qHTS assay to identify small molecule agonists of the thyrotropin-releasing hormone receptor (TRHR) signaling pathway (AID 1346891; calls by dose curve; note: series mostly up to about 58 µM)
Method in brief: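 HEK293 cells expressing TRHR plated 18 h at 37 C/5% CO2, calcium dye-loaded 2 h at 37 C, then compound added (agonist mode); kinetic calcium fluorescence read 3 min at 1 s intervals; 15 concentrations in triplicate.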

[10] = Human pregnane X receptor (PXR) small molecule agonists, qHTS cell viability counter screen (AID 1346977); note: nearly all actives have a fitted effect of over 50% in size; note: potency is the fitted concentration of half-maximal effect
Method in brief: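 PXR-Luc HepG2 cells (2,000/well, 5% charcoal-stripped FBS) preincubated 5 hr, then exposed to compounds 24 hr at 37 C. Viability read in the same wells by CellTiter-Fluor fluorescence, reagent added at 23 hr, 1 hr incubation.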

[11] = Caspase-3/7 induction in CHO-K1 cells by small molecules, qHTS assay (AID 1346980); note: nearly all actives have a fitted effect of over 15% in size
Method in brief: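 Wild-type CHO-K1 cells exposed to compounds for 17hr at 37 C, 5% CO2. Caspase-3/7 activity then measured by Caspase-Glo 3/7 luminescence after 30min at room temperature.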

[12] = target: Nuclear receptor subfamily 1 group I member 2 (Homo sapiens) (UniProt O75469); experiment: Human pregnane X receptor (PXR) small molecule agonists, qHTS assay (AID 1346982); note: nearly all actives have a fitted effect of over 35% in size; note: potency is the fitted concentration of half-maximal effect
Nuclear receptor subfamily 1 group I member 2 (Homo sapiens), sequence (O75469 whole entry, looked up): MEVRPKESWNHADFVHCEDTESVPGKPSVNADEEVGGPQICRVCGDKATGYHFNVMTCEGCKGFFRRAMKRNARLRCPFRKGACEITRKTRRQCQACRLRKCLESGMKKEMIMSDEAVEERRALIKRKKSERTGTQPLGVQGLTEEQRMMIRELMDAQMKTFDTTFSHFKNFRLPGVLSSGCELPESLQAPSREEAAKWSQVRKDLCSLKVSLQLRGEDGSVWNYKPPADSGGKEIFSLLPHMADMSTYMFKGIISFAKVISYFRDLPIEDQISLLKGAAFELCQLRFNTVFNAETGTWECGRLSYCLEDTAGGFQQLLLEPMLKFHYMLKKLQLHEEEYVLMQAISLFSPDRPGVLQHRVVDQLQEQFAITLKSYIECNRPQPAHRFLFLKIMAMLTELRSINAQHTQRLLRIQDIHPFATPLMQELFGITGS
Method in brief: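 PXR-Luc HepG2 cells (CYP3A4 promoter-driven luciferase) were seeded in medium with 5% charcoal-stripped FBS, left 5 hr at 37 C, then exposed to compounds in DMSO for 24 hr. Luminescence was read after ONE-Glo addition.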

[13] = target: Nuclear receptor subfamily 1 group I member 2 (Rattus norvegicus) (UniProt Q9R1A7); experiment: Rat pregnane X receptor (rPXR) activation by small molecules, qHTS assay (AID 1346983); details: rPXR luciferase reporter cells, One-Glo luminescence, 24 h; max activation: stronger effect = higher value; note: nearly all actives have a fitted effect of over 20% in size
Nuclear receptor subfamily 1 group I member 2 (Rattus norvegicus), sequence (Q9R1A7 whole entry, looked up): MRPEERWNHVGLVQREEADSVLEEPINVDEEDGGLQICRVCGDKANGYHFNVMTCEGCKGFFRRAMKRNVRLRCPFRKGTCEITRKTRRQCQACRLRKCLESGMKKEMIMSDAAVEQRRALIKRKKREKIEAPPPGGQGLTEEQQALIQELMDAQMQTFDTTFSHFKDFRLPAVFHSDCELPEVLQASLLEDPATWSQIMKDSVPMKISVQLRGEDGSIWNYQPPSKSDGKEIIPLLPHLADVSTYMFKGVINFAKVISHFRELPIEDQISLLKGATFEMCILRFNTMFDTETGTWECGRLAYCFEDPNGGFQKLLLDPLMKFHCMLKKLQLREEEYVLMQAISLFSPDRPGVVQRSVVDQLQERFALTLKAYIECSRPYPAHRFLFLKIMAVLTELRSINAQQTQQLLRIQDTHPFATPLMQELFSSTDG
Method in brief: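 Cell-based rPXR activation assay: rPXR cells, 2,000 per well, rested 5hr at 37 C, then exposed to compounds in DMSO for 24 hr at 37 C. Luciferase activity read by One-Glo luminescence after 30 min at room temperature.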

[14] = target: Nuclear receptor subfamily 1 group I member 2 (Homo sapiens) (UniProt O75469); experiment: CYP3A4 induction through human pregnane X receptor (PXR) by small molecules, qHTS assay (AID 1346984); note: nearly all actives have a fitted effect of over 40% in size; note: potency is the fitted concentration of half-maximal effect
Method in brief: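 DPX-2 cells (HepG2 co-transfected with PXR and CYP3A4 promoter-luciferase) treated with compounds 24 h at 37C; luciferin-IPA CYP3A4 substrate 3uM final added for 3 h, then One-Glo; luminescence read. qHTS format.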

[15] = target: Cytochrome P450 2C19 (Homo sapiens) (UniProt P33261); experiment: Cytochrome P450 Family 2 Subfamily C Member 19 (CYP2C19) small molecule antagonists: luciferase reporter qHTS assay (AID 1671197); note: nearly all actives have a fitted effect of over 65% in size; note: potency is the fitted concentration of half-maximal effect
Cytochrome P450 2C19 (Homo sapiens), sequence (P33261 whole entry, looked up): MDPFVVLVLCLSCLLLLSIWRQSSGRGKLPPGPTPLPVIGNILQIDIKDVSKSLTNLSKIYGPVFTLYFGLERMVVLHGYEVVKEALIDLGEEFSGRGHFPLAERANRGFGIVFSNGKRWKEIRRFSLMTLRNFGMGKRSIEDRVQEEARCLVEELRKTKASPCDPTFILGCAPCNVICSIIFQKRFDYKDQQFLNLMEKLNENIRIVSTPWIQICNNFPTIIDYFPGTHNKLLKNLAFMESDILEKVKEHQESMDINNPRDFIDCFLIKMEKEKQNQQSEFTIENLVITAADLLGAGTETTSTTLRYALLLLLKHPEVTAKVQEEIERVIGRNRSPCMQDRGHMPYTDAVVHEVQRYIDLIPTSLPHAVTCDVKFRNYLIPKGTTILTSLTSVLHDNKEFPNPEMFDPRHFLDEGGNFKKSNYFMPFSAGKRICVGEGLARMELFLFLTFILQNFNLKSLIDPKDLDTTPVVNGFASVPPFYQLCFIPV
Method in brief: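 Compounds were tested on CYP2C19 activity via proluciferin conversion to luciferin. The 37C, 1 h reaction followed NADPH addition; detection reagent stopped it.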

[16] = target: Cytochrome P450 2C9 (Homo sapiens) (UniProt P11712); experiment: Cytochrome P450 Family 2 Subfamily C Member 9 (CYP2C9) small molecule antagonists: luciferase reporter qHTS assay (AID 1671198); note: nearly all actives have a fitted effect of over 50% in size; note: potency is the fitted concentration of half-maximal effect
Cytochrome P450 2C9 (Homo sapiens), sequence (P11712 whole entry, looked up): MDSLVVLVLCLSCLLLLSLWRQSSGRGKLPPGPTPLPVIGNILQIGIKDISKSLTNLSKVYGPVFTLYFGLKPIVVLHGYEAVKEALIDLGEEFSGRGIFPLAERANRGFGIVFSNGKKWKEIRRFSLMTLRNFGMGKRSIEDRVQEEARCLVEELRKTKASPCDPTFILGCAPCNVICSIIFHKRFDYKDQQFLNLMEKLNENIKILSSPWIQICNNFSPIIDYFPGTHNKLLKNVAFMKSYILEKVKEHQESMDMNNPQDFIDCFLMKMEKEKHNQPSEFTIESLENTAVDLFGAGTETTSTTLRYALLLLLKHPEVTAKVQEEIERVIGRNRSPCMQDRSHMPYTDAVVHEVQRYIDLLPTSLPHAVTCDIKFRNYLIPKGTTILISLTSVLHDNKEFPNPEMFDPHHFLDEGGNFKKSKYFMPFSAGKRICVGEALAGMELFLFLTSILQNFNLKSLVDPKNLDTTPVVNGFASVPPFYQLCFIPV
Method in brief: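 P450-Glo proluciferin substrate with CYP2C9 enzyme; 10 min RT preincubation, then NADPH regeneration 1 h at 37C; luciferin detection reagent 20 min RT, luminescence in relative luminescence units.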

[17] = Caspase-3/7 induction in HepG2 cells by small molecules, qHTS assay (AID 1346978); note: nearly all actives have a fitted effect of over 15% in size; note: potency is the fitted concentration of half-maximal effect
Method in brief: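 Wild-type HepG2 cells, 2,000/well, settled 5 hr at 37 C and 5% CO2, then compound-treated for 17 hr; caspase-3/7 activity read by luminescent Caspase-Glo 3/7 after 30 min at room temperature.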

[18] = Caspase-3/7 induction in HepG2 cells by small molecules, qHTS cell viability counter screen (AID 1346981); note: series mostly up to about 92 µM; nearly all actives have a fitted effect of over 30% in size
Method in brief: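 Wild-type HepG2 cells (2,000/well) were allowed to settle for 5 hr at 37 C, 5% CO2, then dosed with compounds in DMSO by pin transfer. After 16 hr at 37 C, CellTiter-Fluor was added and fluorescence read 1 hr later.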

[19] = target: Cytochrome P450 2D6 (Homo sapiens) (UniProt P10635); experiment: Cytochrome P450 Family 2 Subfamily D Member 6 (CYP2D6) small molecule antagonists: luciferase reporter qHTS assay (AID 1671196); note: nearly all actives have a fitted effect of over 50% in size; note: potency is the fitted concentration of half-maximal effect
Cytochrome P450 2D6 (Homo sapiens), sequence (P10635 whole entry, looked up): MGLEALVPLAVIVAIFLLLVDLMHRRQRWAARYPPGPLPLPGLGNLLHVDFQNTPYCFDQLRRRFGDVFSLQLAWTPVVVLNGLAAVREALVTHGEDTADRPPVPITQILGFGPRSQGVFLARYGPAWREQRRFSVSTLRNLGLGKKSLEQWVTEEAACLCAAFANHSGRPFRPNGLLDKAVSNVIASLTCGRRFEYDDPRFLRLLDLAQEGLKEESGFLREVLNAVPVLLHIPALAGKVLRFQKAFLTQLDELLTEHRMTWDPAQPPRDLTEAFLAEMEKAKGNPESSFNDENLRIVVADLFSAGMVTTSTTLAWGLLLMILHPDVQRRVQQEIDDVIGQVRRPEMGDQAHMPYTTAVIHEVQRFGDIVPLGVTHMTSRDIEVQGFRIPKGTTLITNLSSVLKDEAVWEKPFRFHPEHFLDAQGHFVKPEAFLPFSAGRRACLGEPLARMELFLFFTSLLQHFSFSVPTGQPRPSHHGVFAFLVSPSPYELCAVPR
Method in brief: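 CYP2D6 enzyme–substrate mix was held with compound for 10 min at room temperature, then NADPH regeneration solution was added and the reaction ran 1 h at room temperature. Luciferin product was detected by luminescence after 20 min with detection reagent.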

[20] = Caspase-3/7 induction in CHO-K1 cells by small molecules, qHTS cell viability counter screen (AID 1346979); note: nearly all actives have a fitted effect of over 35% in size; note: potency is the fitted concentration of half-maximal effect
Method in brief: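 Wild-type CHO-K1 cells (1,500/well) treated with compound after 5 h plating; after 16 h at 37C, viability read as CellTiter-Fluor fluorescence following 1 h reagent incubation, in the same wells as the caspase read.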
% is set by controls: 0 for no effect and ±100 for the full control effect.

Cc1c(C)n(Cc2ccccc2)c2ccc(C(=O)OCCN(C)C)cc12
inactive: outcome [1] | Potency [3] | Potency [4] | Potency [5] | Potency [6] | Potency [7] | Potency [8] | Potency [9] | Potency [11] | max activation [13] 1.71%
active: Potency [2] 26.6 µM | Potency [10] 21.1 µM | Potency [12] 7.5 µM | Potency [14] 3.98 µM | Potency [15] 15.5 µM | Potency [16] 15.5 µM

CC(C)c1ccc(O)c(C(C)C)c1
active: Potency [17] 61.1 µM | Potency [16] 35.6 µM
inactive: outcome [1] | Potency [2] | Potency [3] | Potency [4] | Potency [5] | Potency [6] | Potency [7] | Potency [8] | Potency [9] | Potency [10] | Potency [11] | Potency [18] | Potency [12] | Potency [19]

CC1(C)C(=O)N(Br)C(=O)N1Br
inactive: outcome [1] | Potency [2] | Potency [3] | Potency [4] | Potency [5] | Potency [6] | Potency [7] | Potency [10] | Potency [17] | Potency [20] | Potency [18] | Potency [12] | Potency [15]

CCCCC(CC)COC(=O)c1ccc(O)cc1 (stereo not drawn)
inactive: outcome [1] | Potency [3] | Potency [4] | Potency [6] | Potency [7] | Potency [8] | Potency [9] | Potency [17]
active: Potency [2] 30.5 µM and 27.3 µM | Potency [20] 54.3 µM and 61.1 µM | Potency [12] 24.2 µM and 68.6 µM | Potency [19] 79.4 µM and 22.4 µM | Potency [15] 11.2 µM and 17.8 µM | Potency [16] 31.6 µM and 35.6 µM

CO[Si](CCC1CCC2OC2C1)(OC)OC (stereo not drawn)
inactive: outcome [1] | Potency [2] | Potency [3] | Potency [4] | Potency [5] | Potency [6] | Potency [7] | Potency [8] | Potency [9] | Potency [10] | Potency [17] | Potency [11] | Potency [18] | Potency [12] | Potency [19] | Potency [15] | Potency [16]

CCCCN(CCCC)CCC(O)c1cc2c(Cl)cc(Cl)cc2c2cc(C(F)(F)F)ccc12 (stereo not drawn)
inactive: outcome [1] | Potency [2] | Potency [3] | Potency [4] | Potency [5] | Potency [6] | Potency [7] | Potency [17] | Potency [11] | max activation [13] -2.62% | Potency [14] | Potency [15] | Potency [16]
active: Potency [10] 26.6 µM | Potency [20] 26.6 µM | Potency [12] 21.1 µM

CC(=O)C=O
inactive: outcome [1] | Potency [2] | Potency [3] | Potency [4] | Potency [5] | Potency [6] | Potency [7] | Potency [10] | Potency [17] | Potency [11] | Potency [18] | Potency [15] | Potency [16]

Oc1cc2ccccc2cc1O
active: Potency [15] 39.9 µM
inactive: outcome [1] | Potency [2] | Potency [3] | Potency [4] | Potency [5] | Potency [6] | Potency [10] | Potency [17] | Potency [20] | Potency [11] | Potency [18] | Potency [12]

CN1[C@@H]2CC[C@@H]1CC(OC(=O)C(CO)c1ccccc1)C2 (stereo partly drawn)
inactive: outcome [1] | Potency [2] | Potency [3] | Potency [5] | Potency [6] | Potency [7] | Potency [10] | Potency [17] | Potency [11] | Potency [18]
